Source: PubChem BioAssay (NCI)
About 83,000 compounds went through this panel and 20% of them were active in at least one assay; those are over-represented in the sample as a whole.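 96-well plates, one dose, 48 hours. Percent growth reported; active if below 10.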 A number with no mark means an inactive call. Calls of active or inactive are those of the source.

Legend:
Test in all cases: NCI-60 one-dose screen, 48 h (100 = growth as untreated, 0 = no growth, -100 = all killed)
NCI-H226 lung = conditions: 10 µM
NCI-H322M lung = conditions: 10 µM
HOP-62 NSCLC = conditions: 10 µM
NCI-H460 lung = conditions: 10 µM
NCI-H522 lung = conditions: 10 µM
A549/ATCC NSCLC = conditions: 10 µM
DU-145 prostate = conditions: 10 µM
K-562 leukemia = conditions: 10 µM
SF-539 CNS = conditions: 10 µM
M14 melanoma = conditions: 10 µM
HCT-15 colon = conditions: 10 µM
HT29 colon = conditions: 10 µM
SNB-75 CNS = conditions: 10 µM
SNB-19 CNS = conditions: 10 µM
U251 CNS = conditions: 10 µM
MOLT-4 leukemia = conditions: 10 µM
SR leukemia = conditions: 10 µM
RPMI-8226 leukemia = conditions: 10 µM
SK-OV-3 ovarian = conditions: 10 µM
MDA-MB-468 breast = conditions: 10 µM unless noted

| SMILES | growth (NCI-H226 lung) | growth (NCI-H322M lung) | growth (HOP-62 NSCLC) | growth (NCI-H460 lung) | growth (NCI-H522 lung) | growth (A549/ATCC NSCLC) | growth (DU-145 prostate) | growth (K-562 leukemia) | growth (SF-539 CNS) | growth (M14 melanoma) | growth (HCT-15 colon) | growth (HT29 colon) | growth (SNB-75 CNS) | growth (SNB-19 CNS) | growth (U251 CNS) | growth (MOLT-4 leukemia) | growth (SR leukemia) | growth (RPMI-8226 leukemia) | growth (SK-OV-3 ovarian) | growth (MDA-MB-468 breast) |
| --- | --- | --- | --- | --- | --- | --- | --- | --- | --- | --- | --- | --- | --- | --- | --- | --- | --- | --- | --- | --- |
| COc1cccc(O)c1/C=C1\SCc2cc3c(OC)cccc3[o+]c21 | 98.2% | 103% | 105% | 127% | 102% | 108% | 114% | 106% | 98% | 106% | 111% | 113% | 115% | 101% | 114% | 112% | 98% | 107% | 118% | 112% |
| O=C(CN1CCN(c2ncnc3c2cnn3-c2ccccc2)CC1)Nc1ccc(Cl)cc1 | 67.5% | 78.9% | 85.7% | 53.3% | -83.1% (active) | 67% | 57.5% | 42.4% | 76.1% | 59.4% | 45% | 63.4% | 69.7% | 66.5% | 66.7% | 7.06% (active) | 36.9% | 44.4% | 79.2% | 42.5% |
| COc1ccc(NCc2cn(-c3ccc(C(=O)O)cc3)nc2-c2ccc(F)cc2)cc1C(F)(F)F | 66.3% | 62% | 66.3% | 37.2% | 40.2% | 35.8% | 69.3% | 41.3% | 53.9% | 51.5% | 43.7% | 51% | 79.1% | 39.3% | 29.5% | 40.7% | 50.7% | 37.6% | 112% | 65.1% |
| COc1ccc(Cc2nn(CC(=O)N/N=C/c3ccc([N+](=O)[O-])cc3)c(=O)c3c(C)noc23)cc1 | 70.6% | 78.6% | 39.6% | 16.6% | 76.1% | 22.5% | 88.4% | 88.4% | 34% | 70.1% | 83.7% | 96.2% | 99.8% | 59.6% | 24.4% | 90.2% | 93.2% | 81.5% | 103% | 53.1% |
| COc1cc2oc(-c3cccc(C(=O)Nc4ccc(Cl)cc4)c3)cc(=O)c2c(OCCNC(=O)[C@@H](N)CO)c1OC | 95.1% | 55.3% | 87.6% | 40.2% | -27.9% (active) | 102% | 77% | -53.3% (active) | 23.9% | -81.8% (active) | 83% | 37.3% | 121% | 25% | -82.6% (active) | -40.4% (active) | -38.1% (active) | -23.4% (active) | 115% | -85.6% (active) |
| O=C1S/C(=C\c2ccc([N+](=O)[O-])cc2)C(=O)N1CCN1CCCCC1 | 105% | 107% | 112% | 115% | 99.7% | 110% | 119% | 98.1% | 112% | 98.6% | 92.6% | 121% | 104% | 98.6% | 102% | 101% | 111% | 106% | 102% | 99.5% |
| COc1ccc(Cc2nn(CC(=O)N/N=C/c3ccc(Br)cc3)c(=O)c3c(C)noc23)cc1 | 55.3% | 62.6% | 2.75% (active) | 9.38% (active) | 29.2% | 6.92% (active) | 55.4% | 51.8% | 13% | 57.6% | 63.8% | 63.4% | -30.1% (active) | 21.6% | -27.7% (active) | 63.2% | 38.5% | 55.4% | -30% (active) | 26.4% |
